# Test results: PubChem BioAssay
# Unmarked numbers belong to inactive results. No rule for the calls is given here.
# Biological target: Pantothenate synthetase (Mycobacterium tuberculosis (strain ATCC 25618 / H37Rv)) (UniProt P9WIL5)
# Assay: Recombinant Mtb pantothenate synthetase (PanC) inhibitors, coupled enzyme, confirmatory (AID 375);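 also: 0% = full reaction with vehicle and 100% = no enzyme background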
# Conditions: coupled enzyme assay; at 10 µM, active compounds read high
# Sequence of Pantothenate synthetase (Mycobacterium tuberculosis (strain ATCC 25618 / H37Rv)) (P9WIL5 whole entry, looked up): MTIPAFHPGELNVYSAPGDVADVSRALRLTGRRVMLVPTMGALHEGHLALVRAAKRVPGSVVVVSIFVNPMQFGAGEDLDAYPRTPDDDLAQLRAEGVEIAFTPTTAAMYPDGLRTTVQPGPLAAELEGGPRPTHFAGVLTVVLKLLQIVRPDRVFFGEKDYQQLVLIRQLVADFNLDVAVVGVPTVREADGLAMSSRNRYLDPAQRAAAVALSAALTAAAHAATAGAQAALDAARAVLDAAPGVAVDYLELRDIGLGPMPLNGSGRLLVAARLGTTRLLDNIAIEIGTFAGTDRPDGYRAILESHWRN
row,SMILES,inhibition
1,Cc1c(Cl)cnc(NC(=O)COC(=O)C(NC(=O)c2ccco2)C(C)C)c1Cl (stereo not given),8%
2,COc1cc(N=c2ssnc2Cl)cc(OC)c1,1%
3,c1ccc(OCCCn2nnc(-c3cccnc3)n2)cc1,3%
4,Cc1c(NC(=O)C2CCCCN2S(=O)(=O)c2ccc(Cl)cc2)c(=O)n(-c2ccccc2)n1C (stereo not given),0%
5,Cc1sc(NC(=O)CSc2nnc(COc3ccccc3)n2C)c(C#N)c1C,6%
6,Cc1[nH]nc2c1C1(C(=O)N(Cc3ccc(Cl)cc3)c3ccccc31)C(C#N)=C(N)O2 (stereo not given),0%
7,COCCn1c(Sc2nc(C)cs2)nc2c1c(=O)[nH]c(=O)n2C,0%
8,CCOC(=O)c1cccc(NC(=O)CSc2nnc(-c3ccoc3C)n2CCOC)c1,1%
9,CCOC(=O)c1ccccc1NC(=O)Cn1cnc2c(cnn2-c2ccc(OC)cc2)c1=O,0%
10,Cc1ccccc1C(=O)NC1CCN(CC(=O)Nc2nccs2)CC1,0%
11,COc1cccc(-c2csc3nc[nH]c(=O)c23)c1,3%
12,CC1(C)C2CCC1(C)C(OC(=O)CSc1nc(N)cc(=O)[nH]1)C2 (stereo not given),0%
13,CCn1nccc1C(=O)Nc1cc(Cl)ccc1Cl,0%
14,CCOCCCNC(=O)CC1Oc2ccc(C)cc2NC1=O (stereo not given),0%
15,CC1(C)CNC(=O)c2sc(N3CCOCC3)nc2C1,0%
16,COc1cccc(C(=O)Nc2cnc(NC(=O)c3ccco3)cc2C)c1,9%
17,Cc1ccc2c(c1)N(CC(=O)N1CCCCC1c1cccnc1)C(=O)CO2 (stereo not given),0%
18,Cc1cccc(C)c1NC(=O)COC(=O)c1nonc1N,0%
19,O=c1c2nnn(Cc3ccccc3)c2ncn1-c1ccccc1,0%
20,CCOC(=O)c1[nH]c(C)c(C(=O)Nc2ccc(Cl)cc2)c1C,0%

row,SMILES,inhibition
1,O=C(NC1CC1)c1ccc(S(=O)(=O)NCC2CCCCC2)cc1,0%
2,CCCn1c(NCc2ccc3c(c2)OCO3)nc2ccccc21,0%
3,CC(C)Cn1c(N)c(C(=O)NCCN2CCOCC2)c2nc3ccccc3nc21,0%
4,COc1ccc(C(NC(C)=O)c2ccc3cccnc3c2O)c(OC)c1 (stereo not given),0%
5,Cc1ccccc1Cn1ccc(NC(=O)c2cnn3c(C(F)(F)F)cc(-c4ccco4)nc23)n1,5%
6,COc1ccccc1N1CCN(C(=O)C2CC=CCC2C(=O)O)CC1 (stereo not given),14%
7,CCOC(=O)N1CCN(CC(=O)Nc2c(C(=O)OC)[nH]c3cccc(Cl)c23)CC1,0%
8,CCOc1ccccc1C(=O)NCc1ccc2c(c1)OCO2,4%
9,COc1ccc(-n2c(=O)cc(N3CCN(Cc4ccccc4)CC3)[nH]c2=O)cc1,0%
10,O=C(Nc1ccc2c(c1)OCCO2)C1CCCN(S(=O)(=O)c2cnc[nH]2)C1 (stereo not given),0%
11,CSC1=C(C#N)C(c2ccc(C)cc2)C2=C(CCCC2=O)N1 (stereo not given),0%
12,COc1ccccc1OCCOc1ccccc1/C=N/n1cnnc1,6%
13,CC(C)(C)SCCNC(=O)CSc1ccccc1,7%
14,CCOc1ccc(OCC)c(NC(=O)CN2CCN(C(=O)c3ccco3)CC2)c1,0%
15,CCC(C)NC(=O)c1cc(CC(C)C)on1 (stereo not given),2%
16,CCCCC(=O)Nc1nn(CCC)c2nc3ccccc3cc12,0%
17,C=C(C)CSc1nnc2[nH]c(=O)cc(N)n12,0%
18,CCOC(=O)c1ccc(NC(=O)N2CCN(Cc3cccc(F)c3)CC2)cc1,0%
19,Cc1cc(C)n(-c2ccc3cccc(NS(C)(=O)=O)c3n2)n1,0%
20,CN(CCc1ccccn1)c1ncnc2[nH]ncc12,0%
